Test results taken from PubChem BioAssay (EPA / NIEHS).
The source made the active and inactive calls. How the source made its calls: active means hit-call score of the fitted dose curve at least 0.9, where 1 is the maximum; inactive means score below 0.9.

assay: IUF_NPC2-5_viability_120hr: Viability Assessment at 120 hours in the Leibniz Research Institute for Environmental Medicine (IUF) Neural Progenitor Cell Migration and Differentiation Assay (NPC2-5) (AID 2284312)
Experimental: IUF_NPC2-5 is a cell-based, multiplexed assay that uses hNPC, a human primary neural progenitor cells, with measurements taken at 72 or 120 hours after chemical dosing in a 96-well plate. Human neural progenitor cells (hNPC) are generated from human fetal brain cortex at gestational week (GW) 16-19. In the neural progenitor cell migration and differentiation assay (NPC2-5), hNPCs grown as spheres are plated on an extracellular matrix and migrate and differentiate out of the sphere core. The processes radial glia migration, neuronal and oligodendrocyte migration as well as neuronal differentiation, neuronal morphology and oligodendrocyte differentiation are studied using automated phase contrast imaging and automated fluorescence imaging in combination with high content image analysis. In parallel, the cell viability is assessed using an alamar blue viability assay and the cytotoxicity using a lactate dehydrogenase dependent membrane integrity assay.IUF_NPC2-5_viability_120hr is one of 12 assay components measured from the IUF_NPC2-5 assay. It is designed to measure cell viability assessed as mitochondria-dependent reduction of resazurin to resorufin using the alamar blue viability assay. The viability is measured as a fluorescence signal (relative fluorescence unit) in a multiplate reader. Data from the IUF_NPC2-5_viability_120hr component was analyzed at the endpoint IUF-NPC2-5_viability_120hr in the positive analysis fitting direction relative to DMSO as the negative control and baseline of activity. Using a type of viability reporter, gain or loss-of-signal activity can be used to understand viability effects.
Culture protocol: After the cell expansion period the cells are cultured for up to four weeks in which they are passaged every week as described in 3.6. Between one to three days after passaging spheres at a size of 0.3 mm are picked for the test method. For the assessment of neural progenitor cell migration and differentiation, the spheres are plated on poly-D-lysine/laminin coated 96-well flat bottom plates in differentiation medium (N2) to initiate migration and differentiation. Thereby one 0.3 mm big sphere is plated in the middle of a well. The differentiation medium consists of DMEM and Ham's F12 at a ratio of 3 to 1 supplemented with 1% N2 and 1% penicillin and streptomycin. Within 5 days NPCs radially migrate out of the sphere core and differentiate into radial glia cells (nestin positive), neurons (TUBB3 positive), oligodendrocytes (O4 positive) and astrocytes (GFAP positive). Cultivation during the test method is performed at 37C and 5% CO2 at a ph of 7.2-7.6.Exposure: 0.3 mm big hNPC are plated in the already prepared test conditions. Exposure starts at day 0 of differentiation and is continued over five days of differentiation until the experiment is terminated. Cells are fed with fresh medium at day 3 of differentiation. Therefore, half of the test condition solution (e.g. solvent control or compound dilution) is replaced by freshly prepared test condition solution.Test Method: Migration distance and cytotoxicity is determined after 72 hours based on brightfield images of each well. The assay is terminated by the assessment of cell viability and cytotoxicity as well as cell fixation after 120 h. Immunocytochemistry is performed for Hoechst positive nuclei, TUBB3 positive neurons and O4 positive oligodendrocytes. On the ICC images, migration after 120 hours, neuronal and oligodendrocyte number, neuronal morphology and neuron/oligodendrocyte specific migration is assessed. immunocytochemical staining (ICC) generates an image for each sphere. The plates are scanned using an automated high content imaging device and all nuclei and their positions are determined automatically based on their intensity and size. Images are imported to the Omnisphero software to run the image analysis that measures the following endpoints. The method is set up for 8 test conditions including 7 compound concentrations and one SC. […]

SMILES	outcome
CCNC(=O)NC(=O)C(C#N)=NOC	inactive
O=C(Nc1ccccc1-c1ccc(Cl)cc1)c1cccnc1Cl	inactive
COP(=S)(OC)SCn1nnc2ccccc2c1=O	inactive
CS(=O)(=O)c1ccc(C(=O)C2C(=O)CCCC2=O)c([N+](=O)[O-])c1	inactive
CS(=O)(=O)c1cc(C(F)(F)F)ccc1C(=O)c1cnoc1C1CC1	inactive
CCOP(=O)(OCC)Oc1nc(Cl)c(Cl)cc1Cl	inactive
CO/N=C(/C1=NOCCO1)c1ccccc1Oc1ncnc(Oc2ccccc2Cl)c1F	inactive
CNC(=O)Oc1cccc2ccccc12	inactive
COC(=O)N(C(=O)N1CO[C@@]2(C(=O)OC)Cc3cc(Cl)ccc3C2=N1)c1ccc(OC(F)(F)F)cc1	inactive
N#CN=C1SCCN1Cc1ccc(Cl)nc1	inactive
CCSC(=O)N1CCCCCC1	inactive
C=C(C)CN(CC)c1c([N+](=O)[O-])cc(C(F)(F)F)cc1[N+](=O)[O-]	inactive
CN/C(=N\[N+](=O)[O-])NCc1cnc(Cl)s1	inactive
CC(C)(C)C(=O)C(Oc1ccc(Cl)cc1)n1cncn1 (stereo unspecified)	inactive
Cc1c(COC(=O)[C@@H]2[C@H](/C=C(\Cl)C(F)(F)F)C2(C)C)cccc1-c1ccccc1	inactive
CC1(C)C(C=C(Cl)Cl)C1C(=O)OC(C#N)c1cccc(Oc2ccccc2)c1 (stereo unspecified)	inactive
